Data published in PubChem BioAssay (Tox21).
Values joined by “and” are separate entries in the source; they are usually repeats but may differ in a detail not shown here. Equal values may be shown once. Records with an inconclusive call do not appear. A structure can be active in one record and inactive in another. Active and inactive are the calls of the source. Calls come from the whole dose curve; as a rule, active = well fitted curve in the direction sought with a large enough effect in the repeat runs; inconclusive = weak or mixed curves; inactive = no such curve, though single readings can be large; an effect the other way counts as inactive or inconclusive.

Legend:
[1] = A CellTox Green Cytotoxicity Assay to monitor cytotoxicity in HEK293 cells - 40 hour (AID 1224871); note: nearly all actives have a fitted effect of over 45% in size; note: potency is the fitted concentration of half-maximal effect
Method in brief: (§1)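 Cells (HEK293, 600/well) and dye reagent are dispensed together. After 5 h at 37 C, 23 nL compound is pinned in. Plates stay at 37 C for 40 h with fluorescence read at 0h, 8h, 16h, 24h, 32h and 40h.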

[2] = qHTS RealTime-Glo MT Cell Viability Assay in HEK293 cells - 16 hour (AID 1224872); note: nearly all actives have a fitted effect of over 50% in size; note: potency is the fitted concentration of half-maximal effect; for activity change, negative = cytotoxicity: top concentration of the series differs between compounds
Method in brief: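 Nonlytic real-time viability readout: viable cells convert prosubstrate to NanoLuc substrate, giving luminescence proportional to live cell number. HEK293, 600 cells/well, compound added after 5 h, continuous culture at 37 C.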

[3] = qHTS RealTime-Glo MT Cell Viability Assay in HepG2 cells - 8 hour (AID 1224873); note: nearly all actives have a fitted effect of over 55% in size; note: potency is the fitted concentration of half-maximal effect
Method in brief: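 HepG2 cells (600/well) mixed with RealTime-Glo MT reagent, settled 5 h at 37 C/5% CO2 before compound addition. Nonlytic NanoLuc luminescence from viable-cell prosubstrate reduction read repeatedly during 40 h treatment at 37 C.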

[4] = qHTS RealTime-Glo MT Cell Viability Assay in HEK293 cells - 40 hour (AID 1224874); settings: RealTime-Glo luminescence; max response: stronger effect = lower value; note: nearly all actives have a fitted effect of over 50% in size; note: potency is the fitted concentration of half-maximal effect
Method in brief: (§2)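 Real-time viability in HEK293: signal arises when living cells convert a prosubstrate for NanoLuc in the medium, so luminescence tracks viable cell number. Compound (23 nL, DMSO) added 5 h post-seeding; kinetic reads at 0–40 h, 37 C.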

[5] = A CellTox Green Cytotoxicity Assay to monitor cytotoxicity in HEK293 cells - 24 hour (AID 1224875); note: nearly all actives have a fitted effect of over 45% in size; note: potency is the fitted concentration of half-maximal effect; for activity change: series mostly up to about 77 µM
Method in brief: as §1

[6] = A CellTox Green Cytotoxicity Assay to monitor cytotoxicity in HepG2 cells - 16 hour (AID 1224876); note: nearly all actives have a fitted effect of over 45% in size; note: potency is the fitted concentration of half-maximal effect
Method in brief: (§3)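 Cells and non-lytic dye reagent are dispensed together (600 HepG2 cells/well) and incubated 5 h before DMSO compound transfer. Kinetic fluorescence is then recorded in the same wells during 40 h at 37 C.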

[7] = qHTS RealTime-Glo MT Cell Viability Assay in HepG2 cells - 32 hour (AID 1224877); note: nearly all actives have a fitted effect of over 55% in size; note: potency is the fitted concentration of half-maximal effect
Method in brief: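 Luminescence read-out: viable HepG2 cells reduce a prosubstrate to a NanoLuc substrate, giving a signal proportional to live cell number. Reads taken at 0, 8, 16, 24, 32 and 40 h of compound exposure at 37 C.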

[8] = A CellTox Green Cytotoxicity Assay to monitor cytotoxicity in HepG2 cells - 24 hour (AID 1224878); note: nearly all actives have a fitted effect of over 45% in size; note: potency is the fitted concentration of half-maximal effect
Method in brief: as §3

[9] = A CellTox Green Cytotoxicity Assay to monitor cytotoxicity in HepG2 cells - 40 hour (AID 1224879); note: nearly all actives have a fitted effect of over 40% in size; note: potency is the fitted concentration of half-maximal effect
Method in brief: as §3

[10] = qHTS RealTime-Glo MT Cell Viability Assay in HEK293 cells - 0 hour (AID 1224880)
Method in brief: as §2
% is set by controls: 0 for no effect and ±100 for the full control effect.

FC(Cl)(Cl)Cl
inactive: Potency [1] | Potency [2] | Potency [3] | max response [4] -2.7% | Potency [5] | Potency [6] | Potency [7] | Potency [8] | Potency [9]

Clc1ccc(C(c2ccccc2Cl)C(Cl)(Cl)Cl)cc1 (stereo unspecified)
49.3 µM (active) and inactive: Potency [2]
active: Potency [4] 49.3 µM
inactive: Potency [3] | max response [4] -21.7% | Potency [5] | Potency [7] | Potency [8] | Potency [9] | Potency [10]
43.9 µM (active) and inactive: Potency [1]

CN(C)C(=S)[S-].CN(C)C(=S)[S-].[Cu+2]
inactive: activity change, negative = cytotoxicity [10] -3.44% [at 15.8 µM]
active: Potency [1] 2.38 µM | Potency [2] 1.89 µM | Potency [3] 6.7 µM | Potency [4] 1.19 µM | Potency [5] 2.38 µM | Potency [6] 4.23 µM | Potency [7] 2.67 µM | Potency [8] 2.38 µM | Potency [9] 2.67 µM

O=c1[nH]c2ccccc2n1CCCN1CCC(n2c(=O)[nH]c3cc(Cl)ccc32)CC1
active: Potency [2] 9.52 µM | Potency [4] 10.7 µM | Potency [8] 21.3 µM
inactive: Potency [1] | Potency [3] | Potency [5] | Potency [6] | Potency [7]

CNC(C)Cc1ccc2c(c1)OCO2 (stereo unspecified)
inactive: Potency [1] | Potency [2] | Potency [3] | max response [4] -1.8% | Potency [5] | Potency [6] | Potency [7] | Potency [8] | Potency [9]

Oc1ccc(I)cc1
inactive: Potency [1] | Potency [2] | Potency [3] | max response [4] -9.46% | Potency [5] | Potency [6] | Potency [7] | Potency [8] | Potency [9]

ClC(Cl)=C(Cl)Cl
inactive: Potency [1] | Potency [2] | Potency [3] | max response [4] 0.0111% | Potency [5] | Potency [6] | Potency [7] | Potency [8] | Potency [9] | Potency [10]

N#CCc1ccc(Cl)cc1
inactive: Potency [1] | Potency [2] | Potency [3] | max response [4] 1.31% | Potency [5] | Potency [6] | Potency [7] | Potency [8] | Potency [9] | Potency [10]

CC(C)CC(C)N (stereo unspecified)
inactive: Potency [1] | Potency [2] | Potency [3] | max response [4] 4.09% | Potency [5] | Potency [6] | Potency [7] | Potency [8] | Potency [9] | Potency [10]

SCc1ccco1
inactive: Potency [1] | Potency [2] | Potency [3] | max response [4] -11.9% | Potency [5] | Potency [6] | Potency [7] | Potency [8]

N#C/C=C/c1ccccc1
inactive: Potency [1] | Potency [2] | Potency [3] | max response [4] -0.121% | Potency [5] | Potency [6] | Potency [7] | Potency [8] | Potency [9] | Potency [10]

Fc1ccc(Oc2ccnc3cc(Cl)cc(Cl)c23)cc1
active: Potency [2] 7.76 µM | Potency [4] 9.77 µM
inactive: Potency [1] | Potency [3] | Potency [5] | Potency [6] | Potency [7] | Potency [8]

C[CH2][Hg][N]1C(=O)C2C(C1=O)C1(Cl)C(Cl)=C(Cl)C2(Cl)C1(Cl)Cl (stereo unspecified)
active: Potency [1] 4.65 µM | Potency [2] 2.61 µM | Potency [3] 7.37 µM | Potency [4] 2.08 µM | Potency [5] 4.65 µM | Potency [6] 6.57 µM | Potency [7] 6.57 µM | Potency [8] 7.37 µM | Potency [9] 6.57 µM
inactive: activity change, negative = cytotoxicity [10] -4.29% [at 15.8 µM]

CCSC(C)CC1CC(=O)C(/C(CC)=N/OC/C=C/Cl)=C(O)C1 (stereo unspecified)
inactive: Potency [1] | Potency [2] | Potency [3] | max response [4] 0.0447% | Potency [5] | Potency [6] | Potency [7] | Potency [8] | Potency [9] | Potency [10]

CC(C)CBr
inactive: Potency [1] | Potency [2] | Potency [3] | max response [4] 0.766% | Potency [5] | Potency [6] | Potency [7] | Potency [8] | Potency [9] | Potency [10]

COP(=O)(CCC(=O)NCO)OC
inactive: Potency [1] | Potency [2] | Potency [3] | max response [4] 14% | Potency [5] | Potency [6] | Potency [7] | Potency [8] | Potency [9] | Potency [10]

[CH3][Hg][Cl]
active: Potency [1] 6.9 µM | Potency [2] 4.89 µM | Potency [3] 15.5 µM | Potency [4] 3.88 µM | Potency [5] 7.74 µM | Potency [6] 12.3 µM | Potency [7] 10.9 µM | Potency [8] 12.3 µM | Potency [9] 12.3 µM
inactive: Potency [10]

N#CSCSC#N
active: Potency [1] 19.3 µM | Potency [2] 12.6 µM and 15.3 µM | Potency [3] 21.7 µM | Potency [4] 11.2 µM and 21.7 µM | Potency [5] 54.4 µM | Potency [6] 56.2 µM and 24.3 µM | Potency [7] 50.1 µM and 19.3 µM | Potency [8] 50.1 µM and 19.3 µM | Potency [9] 39.8 µM and 17.2 µM
inactive: Potency [10]
